Laboratory results as given in the supplement of paper PMC7380943.
Where a name gives a salt, the structure may show the parent alone. ± gives the standard deviation of the averaged measurements.

Assays:
[1] = system: CLZ3 (HCA2 human fibroblast dual HR-NHEJ reporter); assay: NHEJ repair efficiency (GFP+ cells) relative to control (log10 fold); higher = more non-homologous end joining; settings: 5 µM; doxycycline 0.5 ug/mL
[2] = system: CLZ3 (HCA2 human fibroblast dual HR-NHEJ reporter); assay: HR repair efficiency (tdTomato+ cells) relative to control (log10 fold); higher = more homologous recombination; settings: 5 µM; doxycycline 0.5 ug/mL
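Wherever HR repair efficiency (tdTomato+ cells) relative to control is given: compound given one day before doxycycline, which switches on I-SceI endonuclease expression to create double-strand breaks within the integrated reporter.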
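Wherever NHEJ repair efficiency (GFP+ cells) relative to control is given: compound given one day ahead of doxycycline, which switches on I-SceI endonuclease to cut the chromosomally integrated reporter and create DSBs.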

Compound	NHEJ repair efficiency (log10) [1]	HR repair efficiency (log10) [2]
C[C@@]12C[C@@H](c3ccoc3)OC(=O)[C@@H]1CC[C@]1(C)[C@H]2[C@@H]2C=C[C@@]1(O)C(=O)O2 [Columbin]	-0.00145	-0.0272
CCN1C[C@]2(COC)CC[C@H](O)[C@]34C1[C@@](O)([C@@H](OC)[C@H]23)[C@@]1(O)C[C@H](OC)[C@H]2C[C@@H]4[C@@H]1[C@H]2OC [Delsoline]	-0.0325	0.0487
CCN1C[C@]2(COC)[C@H](O)C[C@H](OC)[C@]34C1[C@H]([C@H](OC)[C@H]23)[C@@]1(OC(C)=O)C[C@H](OC)[C@@H]2C[C@@H]4[C@@H]1[C@H]2OC(=O)c1ccccc1 [13-Dehydroxyindaconintine]	0.0298	-0.0247
O=C1C=CC[C@@H]2[C@H]3CCCN4CCC[C@@H](CN12)[C@@H]34 [Sophocarpine]	-0.0254	0.165
CCN1C[C@]2(COC)[C@H](O)C[C@H](OC)[C@]34C1[C@H]([C@H](OC)[C@H]23)[C@@]1(OC(C)=O)C[C@H](OC)[C@@]2(O)C[C@@H]4[C@@H]1[C@H]2OC(=O)c1ccc(OC)cc1 [Yunaconitine]	-0.0536	-0.204
CCN1C[C@]2(COC)CC[C@H](OC)[C@]34C1[C@H]([C@H](OC)[C@H]23)[C@@]1(O)C[C@H](OC)[C@H]2C[C@@H]4[C@@H]1[C@H]2O [Chasmanine]	0.0232	-0.00256
C=CCSSCC=C [Garlicin]	-0.0895	-0.0428
C=C[C@@H]1C2=CCOC(=O)C2=CO[C@H]1O[C@@H]1O[C@H](CO)[C@@H](O)[C@H](O)[C@H]1O [Gentiopicrin]	-0.0046	0.0966
C/C1=C\C2C(CCC3(CO3)C(O)C3C(O)C(C)CC3(O)C1=O)C2(C)C (stereo not drawn) [6,17-Epoxylathyrol]	-0.129	0.0115
C[C@@H]1CC[C@H]2[C@@H](C)C(=O)O[C@@H]3O[C@@]4(C)CC[C@@H]1[C@]32OO4 [Artemisinin]	0.1	0.328
COc1ccc(Cc2nccc3cc(OC)c(OC)cc23)cc1OC [Papaverine hydrochloride]	-0.296	-0.22
CN[C@@H](C)[C@H](O)c1ccccc1 [Ephedrine hydrochloride]	0.0488	-0.0579
COc1cc2c(cc1O)C[C@@H]1NCCc3cc(OC)c(O)c-2c31 [Norisoboldine]	-0.132	-0.0981
CC(=O)OC[C@]12[C@H](OC(C)=O)[C@H](OC(C)=O)[C@@H]3[C@@H](OC(C)=O)[C@@]14O[C@@]3(C)COC(=O)c1cccnc1CCC(C)C(=O)O[C@@H]([C@H](OC(=O)c1ccccc1)[C@@H]2OC(C)=O)[C@]4(C)O (stereo partly drawn) [Wilforine]	-0.122	0.027
C/C=C/C#CC#C/C=C/c1ccco1 [Atractylodin]	0.014	0.114
CC(C)=CCCC(C)(O)C1CCC2(C)C1C(O)CC1C3(C)CCC(O)C(C)(C)C3C(OC3OC(CO)C(O)C(O)C3O)CC12C (stereo not drawn) [R-Ginsenoside Rh1]	-0.0562	0.0565
COc1cc2c(cc1OC)[C@@]13CCN4CC5=CCO[C@H]6CC(=O)N2[C@H]1[C@H]6[C@H]5C[C@H]43 [Brucine]	-0.228	-0.24
COc1cc(C(=O)OC2C3C=COC(OC4OC(CO)C(O)C(O)C4O)C3C3(CO)OC23)ccc1O (stereo not drawn) [Amphicoside Ii]	0.0243	-0.0261
COC(=O)C1=CCCN(C)C1 [Arecoline Hydrobromide]	0.0326	0.0648
c1cc2c(cc1[C@H]1OC[C@H]3[C@@H]1CO[C@@H]3c1ccc3c(c1)OCO3)OCO2 [Sesamin]	0.0857	0.185
C=C[C@H]1[C@H](O[C@@H]2O[C@H](CO)[C@@H](O)[C@H](O)[C@H]2O)OC=C2C(=O)OCC[C@H]21 [Sweroside]	0.0688	0.0254
C[C@H]1CC[C@@H]2N(C1)C[C@H]1[C@@H]3C[C@H]4[C@@H](C[C@H](O)[C@H]5C[C@@H](O)CC[C@@]54C)[C@@H]3CC[C@@H]1[C@]2(C)O [Peimine]	-0.07	-0.0412
CC(C)(C)[C@]1(O)CC2OC(=O)CC23C(=O)OC2OC(=O)[C@H](O)C231 (stereo partly drawn) [Bilobalide]	0.0452	0.0541
O=c1cccc2n1CC1CC2CN2CCCCC12 (stereo not drawn) [Thermopsine]	0.0072	-0.25
COC[C@]12CN(C)[C@@H]3[C@@H]4[C@H](OC)[C@H]1[C@@]3([C@@H](OC)C[C@H]2O)[C@@H]1C[C@@]2(O)[C@H](OC(=O)c3ccccc3)[C@@H]1[C@]4(OC(C)=O)[C@@H](O)[C@@H]2OC [Mesaconitine]	-0.0215	0.0192
COc1cc2occc2c2oc(=O)ccc12 [Isobergapten]	-0.0955	-0.063
O=C/C=C/c1ccccc1 [Cinnamaldehyde]	0.0683	-0.0835

Compound	NHEJ repair efficiency (log10) [1]	HR repair efficiency (log10) [2]
COC[C@@]12CC[C@H](OC)[C@]34C(C([C@H](OC)[C@H]13)[C@]1(OC(C)=O)[C@H]3[C@@H](OC(=O)c5ccccc5)[C@](O)(C[C@H]34)[C@@H](OC)[C@@H]1O)N(C)C2 [Hypaconitine]	0.0511	0.0965
CCN1C[C@]2(COC)CC[C@H](O)C34C1C([C@H](OC)[C@@H]32)[C@]1(O)[C@@H]2[C@H]4CC([C@@H](OC)[C@@H]1O)[C@@H]2O [Fuziline]	0.0177	0.0271
CNCC(O)c1ccc(O)cc1 (stereo not drawn) [Synephrine]	0.0915	0.108
CC(=O)[C@]1(O)CC[C@@]2(O)[C@]1(C)[C@H](OC(=O)/C=C(\C)C(C)C)C[C@@H]1[C@@]3(C)CC[C@H](O)CC3=CC[C@]12O [Caudatin]	-0.0815	-0.0376
CCN1C[C@]2(COC)CC[C@H](OC)[C@]34C1[C@H]([C@H](OC)[C@H]23)[C@@]1(OC(C)=O)C[C@H](OC)[C@@]2(O)C[C@@H]4[C@@H]1[C@H]2OC(=O)c1ccc(OC)cc1 [Crassicauline A]	0.00451	0.0792
CCN1C[C@]2(COC)CC[C@H](OC)[C@]34C1[C@H](C[C@H]23)[C@@]1(O)C[C@H](OC)[C@H]2C[C@@H]4[C@@H]1[C@H]2O [Talatisamine]	0.0604	0.0585
C[C@H]1CCC2N(C1)C[C@H]1C3CC4[C@@H](CC(=O)C5C[C@@H](O)CC[C@@]54C)C3CCC1[C@]2(C)O (stereo partly drawn) [Peiminine]	-0.0507	0.0963
CC[C@H]1CN2CC[C@]3(C(=O)Nc4ccccc43)[C@@H]2C[C@@H]1/C(=C\OC)C(=O)OC [Rhynchophylline]	-0.15	-0.0611
C[C@H]1C(=O)O[C@@H]2CCN3CC=C(COC(=O)[C@](C)(O)[C@]1(C)O)[C@H]23 [Monocrotaline]	-0.0165	0.0383
CC(C)=CCOc1c2occc2cc2ccc(=O)oc12 [Imperatorin]	0.0993 ± 0.22	0.135 ± 0.28
O=c1ccc2ccc3occc3c2o1 [Isopsoralen]	-0.0427	-0.0598
COC[C@]12CN(C)C3[C@@H]4[C@H](OC)[C@H]1[C@@]3([C@@H](OC)C[C@H]2O)[C@@H]1C[C@@]2(O)[C@H](OC(=O)c3ccccc3)[C@@H]1[C@]4(O)[C@@H](O)[C@@H]2OC [Benzoylmesaconine]	-0.0412	-0.144
COc1ccc2c(c1OC)CN1CCc3cc4c(cc3C1C2)OCO4 (stereo not drawn) [Tetrahydroberberine]	-0.000562	0.103
CCN1C[C@@]2(COC)[C@H]3[C@@H](OC)[C@H]4C1[C@]3([C@@H](OC)C[C@H]2OC(C)=O)[C@@H]1C[C@@]2(O)[C@H](OC(=O)c3ccccc3)[C@@H]1[C@]4(OC(C)=O)[C@@H](O)[C@@H]2OC [Acetylaconitine]	-0.0797	-0.0667
CCC1=C[C@H]2CN3CCc4c([nH]c5ccccc45)[C@](C(=O)OC)(C2)[C@H]13 [Catharanthine]	0.00477	0.0298
COC1=C[C@@H]2[C@@H]3Cc4ccc(OC)c(O)c4[C@]2(CCN3C)CC1=O [Sinomenine]	0.154	0.274
CN(C)Cc1c[nH]c2ccccc12 [Gramine]	0.014	-0.0905
CN(C)CCc1ccc(O)cc1 [Hordenine]	-0.0244	0.111
O=C1CCC[C@@H]2[C@H]3CCCN4CCC[C@@H](CN12)[C@@H]34 [Matrine]	-0.00125	-0.0371
O=c1cccc2n1C[C@@H]1CNC[C@H]2C1 [Cytisine]	0.00702	0.264
CCN1CC2(COC)CCC(O)C34C5CC6C(OC)CC(O)(C5C6O)C(C(OC)C23)C14 (stereo not drawn) [Bullatine B]	-0.0469	0.0659
C=C(C)C1CC=C(C=O)CC1 (stereo not drawn) [Perillaldehyde]	0.0128	-0.104
C[C@H]1CC[C@H]2[C@H](C)[C@@H]3CC[C@@H]4[C@@H](C[C@H]5[C@H]4C[C@@H](O)[C@H]4C[C@@H](O)CC[C@@]45C)[C@@H]3CN2C1 [Hupehenine]	0.00613	-0.0543
O=C(/C=C/c1ccccc1)OC[C@H]1O[C@@H](O[C@@H]2OC=C[C@H]3[C@H](O)[C@@H]4O[C@]4(CO)[C@@H]23)[C@H](O)[C@@H](O)[C@@H]1O [Picroside I]	-0.0564	-0.0261
CCN1C[C@]2(COC)[C@H](O)C[C@H](OC)[C@]34C1[C@H]([C@H](OC)[C@H]23)[C@]1(O)[C@H]2[C@@H](O)[C@](O)(C[C@H]24)[C@@H](OC)[C@@H]1O [Aconine]	-0.104	0.0705
CCN1C[C@]2(COC)[C@H](O)C[C@H](OC)[C@]34C1[C@H]([C@H](OC)[C@H]23)[C@@]1(OC(C)=O)C[C@H](OC)[C@@]2(O)C[C@@H]4[C@@H]1[C@H]2OC(=O)c1ccccc1 [Indaconitine]	0.0186	0.112
C=C[C@@H](O)C#CC#C[C@@H](O)/C=C\CCCCCCC [Falcarindiol]	-0.109	-0.13
